From PubChem BioAssay
CYP2C19 activ – cytochrome P450 2C19 (human) activation. P33261. recombinant CYP2C19, luciferin-H EGE luminescence; hits give high values; 0 = fully inhibited enzyme, 1 = untreated enzyme. activation factor at 5 µM. 96,000 tested, under 10 active. AID 1025;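 active = activation factor of at least 2 at 5 µM in the primary screen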
Target sequence (P33261 whole entry, looked up): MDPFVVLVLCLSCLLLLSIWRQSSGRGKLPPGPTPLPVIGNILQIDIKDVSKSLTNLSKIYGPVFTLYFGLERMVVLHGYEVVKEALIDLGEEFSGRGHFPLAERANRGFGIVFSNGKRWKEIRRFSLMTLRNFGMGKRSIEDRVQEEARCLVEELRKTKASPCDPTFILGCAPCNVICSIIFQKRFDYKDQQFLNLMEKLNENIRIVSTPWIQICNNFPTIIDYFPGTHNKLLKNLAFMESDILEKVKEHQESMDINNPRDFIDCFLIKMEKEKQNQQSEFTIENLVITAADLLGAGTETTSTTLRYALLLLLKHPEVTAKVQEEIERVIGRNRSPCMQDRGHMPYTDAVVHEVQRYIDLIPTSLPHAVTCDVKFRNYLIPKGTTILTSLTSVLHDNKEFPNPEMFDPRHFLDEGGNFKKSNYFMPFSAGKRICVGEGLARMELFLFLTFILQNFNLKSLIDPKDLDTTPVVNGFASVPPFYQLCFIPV
CYP2C19 inh – blocks human cytochrome P450 2C19 | CYP2C19 Supersomes, luciferin-H EGE luminescence, 30 min | inhibition, % at 5 µM | 96,000 tested, 21% active | AID 778;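 active = CYP2C19 inhibition above a set limit at 5 µM in the primary screen, cut at about 50% in these data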
CYP2C9 act – CYP2C9 (human) activation; 96,000 tested, 1.4% active; activation factor at 5 µM; recombinant CYP2C9, luciferin-H conversion, luminescence; hits give high values; factor 1 = untreated enzyme, 0 = blocked; P11712;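 active = activation factor of 2 or more for CYP2C9 at a 5 µM dose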
PLAP act – activators of human placental alkaline phosphatase | P05187 | purified PLAP enzyme, luminescent substrate read-out; hits give high values | activation fold at 20 µM | 96,000 tested, 1.2% active | AID 696; in the data active = activation fold above about 2
CYP2C9 inh – blocks human cytochrome P450 2C9; P11712; CYP2C9 Supersomes, luciferin-H conversion, luminescence; inhibition, % at 5 µM; 96,000 tested, 20% active;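 active = blocking of liver enzyme CYP2C9 beyond about 50% at 5 µM, limit read from the data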
Numbers stand for hits; . = inactive. Hits are enriched below; roughly 31% of the tested compounds scored in any of these assays.

SMILES | CYP2C19 activ | CYP2C19 inh | CYP2C9 act | PLAP act | CYP2C9 inh
CCC(=O)Nc1ccccc1-c1nnn(CC(=O)N2c3ccccc3CC2C)n1 (stereo not given) | . | . | . | . | 78
O=S(=O)(NCc1ccco1)N1CCCCCC1 | . | 63 | . | . | .
COc1cc(S(=O)(=O)N2CCCCC2)ccc1NC(C)=O | . | . | . | . | .
Cc1ccc(-c2noc(-c3ccccc3C(=O)N3CCOCC3)n2)cc1 | . | . | . | . | .
COc1ccc(C(=O)N[C@H](C(=O)NCC2CCCCC2)C(C)C)cc1 | . | . | . | . | .
CCCC(C)NC(=O)c1ccc2[nH]c3c(c2c1)CC(C)CC3 (stereo not given) | . | . | . | . | 51
COC(=O)CC1Oc2ccc(C)cc2NC1=O (stereo not given) | . | . | . | . | .
O=S(=O)(NCCSc1nc2ccccc2o1)c1ccccc1 | . | 89 | . | . | 73
Cc1ccc(C(C)C)c(OCC(=O)Nc2ccc(N3CCN(S(C)(=O)=O)CC3)cc2)c1 | . | . | . | . | .
O=C(CN1CCN(c2ccccn2)CC1)Nc1cc(C(F)(F)F)ccc1Cl | . | . | . | . | 74
Cc1cccc2cc(COC(=O)C(C)(C)C)c(=O)[nH]c12 | . | . | . | . | .
O=C(c1ccccc1F)N1CCN(Cc2ccccc2F)CC1 | . | 96 | . | . | 59
CCc1cccc(CC)c1N(COC)C(=O)Cn1ccccc1=N | . | . | . | . | .
CCOC(=O)N1CCC(NC(=O)CSCc2nc(-c3sccc3C)oc2C)CC1 | . | . | . | . | .
COc1ccc(N(Cc2ccccc2)C(=O)CSc2nnc(Cn3nnc4ccccc43)o2)cc1 | . | . | . | . | 74.0
COc1ccc(S(=O)(=O)N2CCCC2C(=O)Nn2cnnc2)cc1 (stereo not given) | . | . | . | . | .
CCN(CC)CCCN1C(=O)C(=O)/C(=C(/O)c2ccc3c(c2)CC(C)O3)C1c1ccncc1 (stereo not given) | . | . | . | . | .
COCCn1c(=NC(=O)CSCC(=O)NC2CCCCC2)sc2cc(OC)ccc21 | . | 82 | . | . | 57
COCCn1cnnc1SCC(=O)Nc1ccccc1C(=O)Nc1ccc2c(c1)OCO2 | . | 57.5 | . | . | 93.5
Cc1cc(NC(=O)c2noc3c2CCc2ccccc2-3)no1 | . | . | . | . | .
CCc1noc(N)c1C(=O)Nc1ccc(F)c(Cl)c1 | . | . | . | . | .
Cc1cc(Cl)c(S(=O)(=O)Nc2ccc3c(c2)OCCO3)cc1OCC(=O)NC1CCCCC1 | . | . | . | . | .
CCOc1ccccc1NC(=O)c1ccc(Cl)c(NC(=O)CC(c2ccccc2)c2ccccc2)c1 | . | 50.7 | . | . | 79.8
Cc1c(Cl)ccc2c1NC(=O)[C@]21N[C@@H](Cc2ccccc2)[C@H]2C(=O)N(c3ccc(F)cc3)C(=O)[C@H]21 | . | . | . | . | .
COC(=O)COc1nc(C)c(Br)c(OC)n1 | . | . | . | . | .
SMILES | CYP2C19 activ | CYP2C19 inh | CYP2C9 act | PLAP act | CYP2C9 inh
CCc1sc(NS(C)(=O)=O)nc1-c1ccccc1 | . | . | . | . | .
CN(Cc1ccccc1)S(=O)(=O)c1ccc(Cl)nc1 | . | 70 | . | . | .
CC12CCC(C(=O)NCC3CCCO3)(OC1=O)C2(C)C (stereo not given) | . | . | . | . | .
CSCCC(NC(=O)c1ccco1)C(=O)OC(C)C(=O)NC(=O)NC1CCCCC1 (stereo not given) | . | . | . | . | 65.2
CC(C)CN(CCC(=O)O)CC(C)C | . | . | . | . | .
COc1ccc(C(=O)CN2C(=O)NC(C)(c3ccccc3)C2=O)cc1OC (stereo not given) | . | . | . | . | .
COc1ccc(NC(=O)C(C)Oc2ccc(/C(C)=N\O)cc2)cc1 (stereo not given) | . | 80.7 | . | . | 65.9
c1ccc(-c2oc3ncnc(NCCN4CCOCC4)c3c2-c2ccccc2)cc1 | . | 83 | . | . | 98
CC(=O)Nc1ccc(S(=O)(=O)NNC(=O)c2cccc3ccccc23)cc1 | . | . | . | . | 62
COc1ccccc1-n1cnc2cc(NC(=O)c3ccco3)ccc21 | . | 65.0 | . | . | .
CCCN1C(=O)SC(CC(=O)Nc2ccc(Br)cc2)C1=O (stereo not given) | . | 70 | . | . | 52
CC1=C(C(=O)Nc2ccccc2)C(c2ccco2)C(C#N)=C(SCC(=O)Nc2cccc(C)c2C)N1 (stereo not given) | . | 72 | . | . | 72
Cc1sc(NC(=O)CSc2nnc(-c3ccc(F)cc3)o2)c(C#N)c1C | . | 70.2 | . | . | 72.2
Cc1ccc2nc(NC(=O)C3CCCN(S(=O)(=O)c4cnc[nH]4)C3)sc2c1 (stereo not given) | . | . | . | . | 51.1
Cn1c(NC(=O)C2CC2)cc(=O)n(C)c1=O | . | . | . | . | .
CC[C@@H](C)[C@H](NC(=O)OC(C)(C)C)c1nnc(S(=O)(=O)Cc2cc(C)ccc2C)o1 | . | . | . | . | .
COc1cc2c(cc1NS(=O)(=O)N1CCCC1)oc1ccccc12 | . | 82 | 2 | . | .
Cc1ccc(OCCn2cc(C(=S)N3CCCC3)c3ccccc32)cc1C | . | 67.1 | . | . | 63.2
CCCCOc1ccccc1NC(=O)c1ccco1 | . | 52.0 | . | . | .
Cn1c(N)c(C(=O)COC(=O)c2ccco2)c(=O)n(C)c1=O | . | . | . | . | .
O=C(CSc1nnc(-c2ccccc2)o1)Nc1ccccc1F | . | 57.4 | . | . | .
COc1cccc(CNc2ccc3c(c2)CCC3)c1 | . | . | . | . | .
CCc1cc(=O)oc2cc(C)cc(O)c12 | . | . | 2.7 | . | .
O=C(C1CC2CCC1C2)N1CCN(Cc2ccc3c(c2)OCO3)CC1 (stereo not given) | . | 58 | . | . | .
O=C(CSCCO)Nc1ccc(C2CCCCC2)cc1 | . | . | . | . | .
SMILES | CYP2C19 activ | CYP2C19 inh | CYP2C9 act | PLAP act | CYP2C9 inh
O=C(Oc1nsnc1N1CCOCC1)N1CCOCC1 | . | . | . | . | .
O=C(CSc1nn(-c2ccccc2)c(=S)s1)NC(=O)NCc1ccco1 | . | . | . | . | .
CCC(=O)N1CCN(c2cc(C)ccc2C)CC1 | . | 52.0 | . | . | .
CCCC(=O)Nc1ccc(C(=O)N/N=C/c2cccnc2)cc1 | . | . | . | . | .
Nc1c(C(=O)c2ccccc2)sc2snc(SCC(=O)c3ccccc3)c12 | . | . | . | . | 83.2
CCOC(=O)Cn1cc(C(=O)OC)c2ccccc21 | . | 54.0 | . | . | .
CCOC(=O)c1nnn(-c2nonc2N)c1CSc1ccccc1 | . | . | . | . | .
C#CCN1C(=O)C(O)(CC(=O)c2cccc(OC)c2)c2ccccc21 (stereo not given) | . | . | . | . | .
COc1ccccc1S(=O)(=O)Cc1ccc(C(=O)N2CCN(c3cccc(Cl)c3)CC2)o1 | . | 53 | . | . | .
O=c1cc(CN2CCN(S(=O)(=O)c3ccc4c(c3)OCCO4)CC2)c2ccc(O)cc2o1 | . | . | . | . | 66.0
COc1ccc(N2CCN(S(=O)(=O)c3cccc4cccnc34)CC2)cc1 | . | 82 | 2.6 | . | .
COc1ccc(-c2nnc(SCC(=O)Nc3cccc(Cl)c3)o2)cc1 | . | . | . | . | .
COc1ccc(NC(=O)COC(=O)c2cnccn2)cc1Cl | . | . | . | . | .
CC1CN(C(=O)N(C)C)CCN1C(=O)N(C)C (stereo not given) | . | . | . | . | .
Cc1ccc(S(=O)(=O)N2CCCN(S(=O)(=O)c3ccc(C)c(C)c3)CC2)cc1C | . | . | . | . | .
COCCNS(=O)(=O)c1cc(F)ccc1OC | . | . | . | . | .
Cc1oc(-c2ccccc2F)nc1CS(=O)(=O)CC(=O)NCc1ccco1 | . | . | . | . | .
CC1CCN(C2(O)C(=O)Nc3ccc([N+](=O)[O-])cc32)CC1 (stereo not given) | . | . | . | . | 66
COc1cc(OC)c(NC2=NCCCCC2)cc1Cl | . | . | . | . | .
